Assay [1] in a line: P-glycoprotein substrates identified in KB-3-1 adenocarcinoma cell line, qHTS therapeutic library screen (AID 1346986). Note: nearly all actives have a fitted effect of over 60% in size.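 Note: potency is the fitted concentration of half-maximal effect; potency is for cytotoxicity meaning loss of cell viability.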 The method, boiled down: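 Resistance attributable to P-gp was assessed by comparing AC50 in KB-8-5-11 with parental KB-3-1 and by tariquidar reversal. Cells were exposed 72 h and viability read by CellTiter-Glo.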
A short description of assay [2]: P-glycoprotein substrates identified in KB-8-5-11 adenocarcinoma cell line, qHTS therapeutic library screen (AID 1346987). Note: nearly all actives have a fitted effect of over 65% in size. Note: potency is the fitted concentration of half-maximal effect. The method, boiled down:
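KB-8-5-11, a colchicine-selected P-gp-overexpressing KB-3-1 subline, was grown without colchicine for the assay. Cells were seeded at 500 cells/well, dosed in concentration-response and incubated 72 h at 37 degree C, 5% CO2. Viability was read by CellTiter-Glo luminescence.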
A general note: Quantitative high-throughput screening tests each substance at several concentrations.

The nature of assay [3]: Primary qHTS for inhibitors of nuclear receptor binding SET domain protein 2 (NSD2) in an isogenic RCH-ACV NSD2 p.E1099K mutant (9B) (AID 1645876). Note: nearly all actives have a fitted effect of over 70% in size. Note: potency is the fitted concentration of half-maximal effect.
The nature of assay [4]: Primary qHTS for inhibitors of nuclear receptor binding SET domain protein 2 (NSD2) in an RCH-ACV wild type WT cells (2C) (AID 1645877). Note: nearly all actives have a fitted effect of over 70% in size. Note: potency is the fitted concentration of half-maximal effect.
Assay [5] concerns the target Calcium and integrin-binding protein 1 (Homo sapiens) (UniProt Q99828). The experiment in a line: Primary qHTS for Identification of Calcium Integrin Binding Protein 1 (CIB1) Competitor (AID 1508620).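 Note: GST tagged CIB1 binding a fluorescein labelled alphaIIb integrin peptide tracer; top concentration of the series differs between compounds; % is set by controls: 0 for no effect and ±100 for the full control effect.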 A digest of the protocol: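 Fluorescence polarization competition: CIB1-GST (1 uM final) preincubated with compound 15 min at room temperature, then FITC-labeled alphaIIb peptide (100 nM final) added for another 15 min. Polarization read at Ex 480/Em 540.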

Assay [6] concerns the target Glutathione peroxidase 1 (Homo sapiens) (UniProt P07203). Briefly: Primary qHTS Assay for Inhibitors of Recombinant Selenoprotein Glutathione Peroxidase 1 (GPX1) (AID 1845191). For activity, negative = inhibition: % is set by controls: 0 for no effect and ±100 for the full control effect. Note: nearly all actives have a fitted effect of over 65% in size. Note: potency is the fitted concentration of half-maximal effect. The method, boiled down: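 Recombinant GPX1 (10 nM final) was preincubated with compound for 30 min at room temperature, then reacted with 1 mM GSH, 0.5 mM CHP, 0.5 mM NADPH and 100 nM glutathione reductase; NADPH fluorescence (340/450 nm) was read at 0 and 15 min.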

The nature of assay [7]: qHTS to identify inhibitors of the type 1 interferon - major histocompatibility complex class I in skeletal muscle: primary screen against the NCATS Mechanism Interrogation Plate v5.0 (MIPE) Libary (AID 1347411).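 Note: plate controls were vehicle for no effect and reference inhibitor for full effect; nearly all actives have a fitted effect of over 65% in size.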 A digest of the protocol:
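Immortalized human myoblasts (C25cl48) with HiBit knocked into endogenous HLA-B*08:01 were stimulated with 4 ng/ml IFN-beta and given compounds in 11-point 1:3 titration from 46 uM. After 24 h at 37 C, lytic HiBiT luminescence was read.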

Assay [8] in a line: qHTS drug screen for cell cycle checkpoint inhibitors in PARPi-resistant BRCA-mutant ovarian cancer cell lines. (AID 1963452; calls by dose curve). The following applies: PEO1/OlaR viability, CellTiter-Glo luminescence, 96 h, stronger effect = lower value. The method, boiled down: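 PEO1, PEO4 and PEO1/OlaR ovarian cancer cells, 600 per well, exposed 96 h at 37C to a dilution series. Viability read by CellTiter-Glo luminescence, normalized to DMSO and empty wells; activity summarized as Z-AUC.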

Assay [9] deals with Cytochrome P450 2D6 (Homo sapiens) (UniProt P10635). The experiment in a line: Cytochrome P450 family 2 subfamily D member 6 (CYP2D6) small molecule antagonists: luciferase biochemical (cell-free) qHTS assay (AID 1645840; active = well fitted curve in the direction sought with a large enough effect in the repeat runs; an effect the other way counts as inactive or inconclusive; note: % is set by controls: 0 for no effect and ±100 for the full control effect; nearly all actives have a fitted effect of over 55% in size). The method, boiled down: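 P450-Glo luminescent screen: recombinant CYP2D6 enzyme–proluciferin substrate mix preincubated with compound 10 min at room temperature, then NADPH regeneration added for 1 h at room temperature. Detection reagent added for 20 min; luciferin light read as relative luminescence units.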

Assay [10] addresses Cytochrome P450 2C9 (Homo sapiens) (UniProt P11712). Briefly: Cytochrome P450 family 2 subfamily C member 9 (CYP2C9) small molecule antagonists: luciferase biochemical (cell-free) qHTS assay (AID 1645842; active = well fitted curve in the direction sought with a large enough effect in the repeat runs; an effect the other way counts as inactive or inconclusive; note: % is set by controls: 0 for no effect and ±100 for the full control effect; nearly all actives have a fitted effect of over 55% in size). The method, boiled down:
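Luminescence, after 20 min with luciferin detection reagent, reflected CYP2C9 turnover during a 1 h NADPH-driven reaction at 37C. Enzyme-substrate mix contained 0.4% bovine serum albumin and was preincubated with compound 10 min at room temperature.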

A short description of assay [11]: NCATS anti-infectives library activity on HEK293 viability as a counter-qHTS vs the C. elegans viability qHTS (AID 1745854).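 Note: HEK293 cells exposed to compounds for 24 hr before the viability read; % is set by controls: 0 for no effect and ±100 for the full control effect.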 The method, boiled down: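 HEK293 cells (1,500/well) exposed 24 hr at 37C to 1:5 titrations, up to 41.7 uM final; counter-screen to a C. elegans viability qHTS. Viability by CellTiter-Glo luminescence after 10 min at room temperature; digitonin as control.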

Assay [12] concerns the target Catechol O-methyltransferase (Homo sapiens) (UniProt P21964). Briefly: Confirmatory Screen for Target Class Profiling of Small Molecule Inhibitors of Methyltransferases (AID 1745852; calls by dose curve; note: potency is the fitted concentration of half-maximal effect; for activity change, negative = inhibition: % is set by controls: 0 for no effect and ±100 for the full control effect). The following applies: MTase-Glo luminescence, SAH detection, recombinant enzyme; measured here: COMT max response; stronger effect = lower value.
The target in assay [13] is Guanidinoacetate N-methyltransferase (Homo sapiens) (UniProt Q14353). The description is as above. The following applies: activity change, negative = inhibition: at 57.3 µM (top of the series) unless noted.
In assay [14] the target is Nicotinamide N-methyltransferase (Homo sapiens) (UniProt P40261). The assay is described as above. The following applies: MTase-Glo luminescence, SAH detection, recombinant enzyme; measured here: NNMT max response; stronger effect = lower value.
Assay [15] has as its target Phenylethanolamine N-methyltransferase (Homo sapiens) (UniProt P11086). The description is as above. The following applies: MTase-Glo luminescence, SAH detection, recombinant enzyme; measured here: PNMT max response; stronger effect = lower value.
Setting [16] is: measured here: PEO1 parental Z-AUC.

Results filed as inconclusive are left out. Calls of active or inactive are those of the source. Unless noted, calls come from the whole dose curve; as a rule, active = well fitted curve in the direction sought with a large enough effect; inconclusive = small, poorly fitted or top-dose-only effect, or another doubt; inactive = no such curve, though single readings can be large; an effect the other way counts as inactive or inconclusive.

Chain of Phenylethanolamine N-methyltransferase (Homo sapiens) (P11086 whole entry, looked up): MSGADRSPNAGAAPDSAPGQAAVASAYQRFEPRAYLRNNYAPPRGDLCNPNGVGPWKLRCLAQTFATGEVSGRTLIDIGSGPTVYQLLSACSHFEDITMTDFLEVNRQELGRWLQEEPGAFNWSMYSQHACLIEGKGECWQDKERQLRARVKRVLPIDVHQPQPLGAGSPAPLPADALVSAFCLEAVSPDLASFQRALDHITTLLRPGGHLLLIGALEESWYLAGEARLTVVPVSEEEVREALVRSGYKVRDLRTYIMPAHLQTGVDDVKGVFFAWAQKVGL
Chain of Catechol O-methyltransferase (Homo sapiens) (P21964 whole entry, looked up): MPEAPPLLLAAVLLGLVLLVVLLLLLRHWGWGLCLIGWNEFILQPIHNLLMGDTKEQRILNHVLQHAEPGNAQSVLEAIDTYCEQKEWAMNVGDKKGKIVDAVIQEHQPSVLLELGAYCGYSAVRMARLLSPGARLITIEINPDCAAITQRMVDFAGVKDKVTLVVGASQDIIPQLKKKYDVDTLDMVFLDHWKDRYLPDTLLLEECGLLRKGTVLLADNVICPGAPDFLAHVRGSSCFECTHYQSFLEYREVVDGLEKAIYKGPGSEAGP
Chain of Nicotinamide N-methyltransferase (Homo sapiens) (P40261 whole entry, looked up): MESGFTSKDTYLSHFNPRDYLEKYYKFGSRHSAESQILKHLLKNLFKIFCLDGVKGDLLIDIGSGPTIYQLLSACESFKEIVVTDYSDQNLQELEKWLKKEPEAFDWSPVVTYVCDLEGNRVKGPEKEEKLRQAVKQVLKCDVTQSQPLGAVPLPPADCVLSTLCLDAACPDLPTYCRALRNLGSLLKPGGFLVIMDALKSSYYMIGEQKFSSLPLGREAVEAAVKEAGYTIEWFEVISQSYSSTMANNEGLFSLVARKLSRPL
Chain of Glutathione peroxidase 1 (Homo sapiens) (P07203 whole entry, looked up): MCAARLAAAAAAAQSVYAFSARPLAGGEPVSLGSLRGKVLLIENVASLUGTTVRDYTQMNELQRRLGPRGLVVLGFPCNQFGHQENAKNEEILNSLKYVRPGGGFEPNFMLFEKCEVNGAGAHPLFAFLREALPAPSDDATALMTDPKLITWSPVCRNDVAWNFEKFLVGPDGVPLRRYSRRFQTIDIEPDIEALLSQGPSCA
Chain of Calcium and integrin-binding protein 1 (Homo sapiens) (Q99828 whole entry, looked up): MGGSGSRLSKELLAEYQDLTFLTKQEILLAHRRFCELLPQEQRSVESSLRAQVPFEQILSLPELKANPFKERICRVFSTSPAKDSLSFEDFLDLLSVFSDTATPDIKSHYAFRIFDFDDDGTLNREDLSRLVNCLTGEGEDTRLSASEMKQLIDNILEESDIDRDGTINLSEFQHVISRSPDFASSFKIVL
Chain of Cytochrome P450 2D6 (Homo sapiens) (P10635 whole entry, looked up): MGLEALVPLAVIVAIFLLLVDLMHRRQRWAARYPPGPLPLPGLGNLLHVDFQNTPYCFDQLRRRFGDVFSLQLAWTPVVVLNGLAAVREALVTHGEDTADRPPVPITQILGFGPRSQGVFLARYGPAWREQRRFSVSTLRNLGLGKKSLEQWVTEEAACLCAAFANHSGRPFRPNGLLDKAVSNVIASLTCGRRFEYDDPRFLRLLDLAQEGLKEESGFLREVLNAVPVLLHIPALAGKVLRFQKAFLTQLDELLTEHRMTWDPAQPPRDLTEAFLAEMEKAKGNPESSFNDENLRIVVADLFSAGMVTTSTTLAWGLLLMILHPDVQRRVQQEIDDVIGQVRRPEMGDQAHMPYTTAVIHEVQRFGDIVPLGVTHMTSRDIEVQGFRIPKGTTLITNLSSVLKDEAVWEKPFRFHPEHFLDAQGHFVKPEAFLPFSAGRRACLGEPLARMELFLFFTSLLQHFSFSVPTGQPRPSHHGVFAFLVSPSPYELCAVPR
Chain of Cytochrome P450 2C9 (Homo sapiens) (P11712 whole entry, looked up): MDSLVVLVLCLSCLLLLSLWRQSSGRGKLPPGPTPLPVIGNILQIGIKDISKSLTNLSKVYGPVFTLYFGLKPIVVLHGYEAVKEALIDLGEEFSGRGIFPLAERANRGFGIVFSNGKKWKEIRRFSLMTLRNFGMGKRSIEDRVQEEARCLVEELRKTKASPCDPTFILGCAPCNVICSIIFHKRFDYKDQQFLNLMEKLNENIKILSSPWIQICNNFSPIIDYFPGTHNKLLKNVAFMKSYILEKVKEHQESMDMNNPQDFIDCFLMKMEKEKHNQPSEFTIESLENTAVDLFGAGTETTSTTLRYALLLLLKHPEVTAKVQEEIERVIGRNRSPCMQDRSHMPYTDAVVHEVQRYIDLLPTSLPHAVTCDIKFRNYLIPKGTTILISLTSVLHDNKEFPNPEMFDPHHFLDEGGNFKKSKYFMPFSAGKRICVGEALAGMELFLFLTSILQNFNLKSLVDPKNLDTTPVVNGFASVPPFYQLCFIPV

With `CCn1c(=O)c2cc(C(N)=O)c(N)nc2n(C2CC2)c1=O`, the Potency result in assay [1], in assay [2], in [3] and in assay [4] was “inactive” in each case.
In the case of `CCOc1ccc(/C=C2\SC(=O)N(CCN)C2=O)cc1`, the Potency entry in [1], in [2], in assay [3] and in assay [4] was “inactive” throughout.
For `O=C1CCCC2=C1C(c1ccccc1Br)N=C(Nc1nc3ccccc3o1)N2` (stereo not given), the Potency result in [1], in assay [2], in [3], in [4] and in [6] was “inactive” in each case. Also, the outcome in assay [5] was “inactive”.
`Clc1ccc2ncc(-c3cccc(NC4CCNC4)n3)n2c1` (stereo not given): the Potency is 820 nM (active) in [1], 10300 nM (active) in assay [2], 1300 nM (active) in [3] and 1160 nM (active) in assay [4]. Besides, the outcome in assay [5] was “inactive”. In addition, the Potency result in [6] is “inactive”.
For the compound `CC(=O)Nc1ccc(C(=O)NC(C)(C)C)cc1`, the Potency entry in assay [1], in [2], in assay [7], in [3], in [4] and in [6] was “inactive” each time. The values for the Z-AUC in assay [8], in assay [8] (setting [16]) and in assay [8] (measured here: PEO4 Z-AUC) were 1.04 (inactive), 0.805 and 0.364, respectively.
`Cc1[nH]c(/C=C2\C(=O)Nc3ccccc32)c(C)c1CCC(=O)O`: the Potency entry in assay [1], in assay [2], in assay [9], in [10], in [3] and in assay [4] was “inactive” in each case. For the same compound, the Potency entry in assay [6] is “inactive”. The figures for the Z-AUC in assay [8], in assay [8] (setting [16]) and in [8] (measured here: PEO4 Z-AUC) were 0.922 (inactive), 0.668 and 0.162, respectively.
As for `O=C1NCCSc2c1sc1ccc(O)cc21`, the Potency in assay [1] is 6510 nM (active); in assay [2], 10300 nM (active); in assay [3], 5800 nM (active); in assay [4] it was 3660 nM (active). Moreover, in assay [6], the Potency entry was “inactive”.
`OC[C@H]1O[C@@H](O[C@@H]2OC=C[C@H]3[C@H](O)[C@@H]4O[C@]4(CO)[C@@H]23)[C@H](O)[C@@H](O)[C@@H]1O`: the Potency entry in assay [1], in assay [2], in assay [3] and in [4] was “inactive” in each case. In addition, the outcome in assay [11] is “inactive”.
Consider `CN[C@H]1CCN(C(=O)c2ccc(Nc3ncc(F)c(-c4cnc(C)n4C(C)C)n3)cc2)C1`, for which the Potency in [1] is 58 nM (active); in assay [2], 6510 nM (active); in assay [3] it was 92 nM (active); in [4], 116 nM (active). In assay [6], the Potency result is “inactive”.
Consider `O=C1Cc2c([nH]c3ccc([N+](=O)[O-])cc23)-c2ccccc2N1`, for which the Potency in [1] was 1780 nM (active); in assay [2], 2520 nM (active); in assay [3], 796 nM (active); in assay [4] it was 632 nM (active). Besides, the Potency result in [6] is “inactive”.
The like results for `O=S(=O)(/N=C/c1c(O)ccc2ccccc12)c1cccs1` were, in that order, “inactive”, “inactive”, “inactive”, “inactive” and “inactive”.
For `Cc1c(-c2ccnc(Nc3cc(Br)cc(C(F)(F)F)c3)n2)sc(=O)n1C`, in that order: “inactive”, “inactive”, 5800 nM (active), 4110 nM (active) and “inactive”.
For `C/C(=C1/C(=O)Nc2ccc(NC(N)=O)cc21)c1ccc[nH]1`, in that order: 4610 nM (active), 4610 nM (active), 1640 nM (active), 1840 nM (active) and “inactive”.
In the case of `CCOc1cccc2c1OC(c1ccc(F)cc1)C([N+](=O)[O-])=C2` (stereo not given), the Potency in assay [1] is 8200 nM (active); in assay [2], 11600 nM (active); in [3] it was 5800 nM (active); in [4] it was 5800 nM (active). The Potency result in assay [6] was “inactive”.
Consider `Cc1cc(C)c(/C=C2\C(=O)Nc3ccc(Cl)cc32)[nH]1`, for which the Potency entry in [1], in assay [2], in assay [3], in assay [4] and in assay [6] was “inactive” throughout.
Consider `Cc1cncc2cccc(S(=O)(=O)N3CCCNC[C@@H]3C)c12`, for which the Potency in assay [1] was 6510 nM (active); in [2], 1640 nM (active); in [3], 13000 nM (active); in [4] it was 3660 nM (active). Moreover, the Potency result in assay [6] was “inactive”.
On to `O=C1c2ccccc2-c2nc3nnnn3nc21` (tested in a mixture with another compound), for which the Potency in [1] was 920 nM (active); in [2], 920 nM (active); in assay [3], 82 nM (active); in [4], 184 nM (active); in assay [13] it was 482 nM (active); in [6], 16100 nM (active). Moreover, the activity is -95.2% in assay [12], -67.5% in [14] and -24.7% in assay [15].
`CC(Sc1nc2c(cnn2-c2cccc(Cl)c2)c(=O)[nH]1)C(N)=O` (stereo not given): the Potency entry in assay [1], in assay [2], in assay [3], in assay [4] and in assay [6] was “inactive” each time.
For `Cc1cn([C@H]2C[C@H](O)[C@@H](CO)O2)c(=O)nc1N`, the Potency entry in [1], in assay [2], in assay [3], in [4] and in assay [6] was “inactive” each time.
With `CN(C)CCNC(=O)c1cccn2c(=O)c3cc4ccccc4cc3nc12`, the Potency in assay [1] is 1190 nM (active); in [2] it was 1190 nM (active); in assay [3], 668 nM (active); in assay [4] it was 668 nM (active). The activity in [12] came to 3%; in assay [14], 3.48%; in assay [15], 3.82%. Besides, the activity change, negative = inhibition in assay [13] was determined as 0.968% [at 12.7 µM]. Besides, the activity, negative = inhibition in assay [6] is 2.53% [at 9.52 µM] (inactive).
As to `CC(C)C(=O)OC[C@H]1O[C@@H](n2ccc(N)nc2=O)[C@](C)(F)[C@@H]1OC(=O)C(C)C`, the Potency entry in assay [1], in assay [2], in assay [3] and in assay [4] was “inactive” throughout. The outcome in [11] is “inactive”.
`Oc1cc(CNC(=S)/C=C/c2cc(O)c(O)c(Br)c2)cc(O)c1O`: the Potency was 7310 nM (active) in assay [1]; 7310 nM (active) in assay [2]; 1160 nM (active) in assay [3]; 1030 nM (active) in assay [4]; 8060 nM (active) in [6]. Besides, the activity in assay [12] was -46.2%; in assay [14], -0.986%; in assay [15], -0.984%. The activity change, negative = inhibition in assay [13] is -4.79%.
Regarding `OCC(O)CCO/N=C1/C(c2c(O)[nH]c3ccccc23)=Nc2ccccc21` (stereo not given), the Potency in assay [1] is 14600 nM (active); in assay [2], 16400 nM (active); in assay [3], 2590 nM (active); in [4] it was 2590 nM (active). Besides, the Potency result in assay [6] was “inactive”.
As to `COC(=O)c1ccc(=O)c2nc3/c(=C/O)c(O)cc(=O)c3[nH]c12`, the Potency entry in assay [1], in assay [2] and in assay [6] was “inactive” throughout. Moreover, the Potency was 5170 nM (active) in assay [3] and 13000 nM (active) in assay [4]. The activity in [12] was -24.9%; in [14] it was -20%; in [15], -28.7%. In addition, in [13], the activity change, negative = inhibition is -20.5%.

(Values after PubChem BioAssay (NCATS).)
